From PubChem BioAssay (EPA / NIEHS)
Results filed as inconclusive are left out. Activity calls are given as the source filed them. The calls were made as follows, unless noted: active = hit-call score of the fitted dose curve at least 0.9, where 1 is the maximum; inactive = score below 0.9.

What was measured:
[1] = ATG_PBREM_CIS: Attagene CIS-FACTORIAL HepG2 Assay for human Phenobarbital-responsive Enhancer Module (PBREM) (AID 2282955); conditions: HepG2 PBREM cis-reporter, Attagene multiplexed transcription; actives raise or lower the signal
In short: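 Transfected liver-derived HepG2 cells exposed 24 h; PBREM reporter transcript quantified via RT-PCR and capillary electrophoresis, with activity in either direction referenced to DMSO.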

[2] = target: Paired box protein Pax-6 (Homo sapiens) (UniProt P26367); test: ATG_Pax6_CIS: Attagene CIS-FACTORIAL HepG2 Assay for human Paired Box 6 (PAX6) (AID 2282956); conditions: HepG2 CIS-FACTORIAL PAX6 reporter transcription, RNA readout; actives raise or lower the signal
Chain of Paired box protein Pax-6 (Homo sapiens) (P26367 whole entry, looked up): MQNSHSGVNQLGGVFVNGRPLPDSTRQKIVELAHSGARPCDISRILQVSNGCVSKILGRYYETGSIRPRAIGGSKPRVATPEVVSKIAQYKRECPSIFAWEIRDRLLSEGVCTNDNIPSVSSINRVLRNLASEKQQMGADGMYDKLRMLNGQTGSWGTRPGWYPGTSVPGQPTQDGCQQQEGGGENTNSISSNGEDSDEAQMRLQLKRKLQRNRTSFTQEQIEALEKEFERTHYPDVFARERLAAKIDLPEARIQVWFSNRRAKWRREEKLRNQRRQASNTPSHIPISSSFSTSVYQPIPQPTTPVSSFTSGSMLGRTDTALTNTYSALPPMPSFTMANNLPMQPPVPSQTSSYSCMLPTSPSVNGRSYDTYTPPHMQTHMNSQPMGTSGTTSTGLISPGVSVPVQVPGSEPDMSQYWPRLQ
In short: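 DMSO-referenced bidirectional fits of reporter mRNA fluorescence; HepG2 with transient cis-promoter MRTUs, 24 h post-dose, RT-PCR plus capillary electrophoresis detection.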

[3] = ATG_PXRE_CIS: Attagene CIS-FACTORIAL HepG2 Assay for human Pregnane X Receptor Element (PXRE) (AID 2282957); conditions: HepG2 Attagene CIS-FACTORIAL PXRE reporter, mRNA; actives raise or lower the signal
In short: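 Endogenous transcription factor activity in HepG2 was gauged through induction of reporter mRNA driven by a cis-regulating promoter element, sampled 24 h post-treatment. Activity was fitted in both directions against DMSO negative control.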

[4] = ATG_PPRE_CIS: Attagene CIS-FACTORIAL HepG2 Assay for human Peroxisome Proliferator-activated Response Element (PPRE) (AID 2282958); conditions: HepG2 PPRE cis-element reporter, Attagene transcription factor profiling; actives raise or lower the signal
In short: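 Measured endpoint: PPRE-controlled reporter mRNA, detected by RT-PCR and capillary electrophoresis fluorescence, from transiently transfected HepG2 cells 24 h after dosing. Curves fitted in both directions using DMSO baseline.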

[5] = ATG_RORE_CIS: Attagene CIS-FACTORIAL HepG2 Assay for human RAR-related Orphan Receptor Element (RORE) (AID 2282959); conditions: HepG2 Attagene cis-factorial RORE reporter, mRNA; actives raise or lower the signal
In short: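 Transiently transfected HepG2 reporter cells were treated 24 h. Reporter transcripts were detected by RT-PCR and capillary electrophoresis, with bidirectional fitting against DMSO.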

[6] = ATG_Sox_CIS: Attagene CIS-FACTORIAL HepG2 Assay for human SRY-box transcription factor (SOX) (AID 2282960); conditions: HepG2 Attagene cis-factorial SOX reporter, mRNA; actives raise or lower the signal
In short: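 Gain- or loss-of-signal endpoint, fitted bidirectionally with DMSO as negative control. Based on reporter mRNA from transfected HepG2 cells harvested 24 h post-treatment and quantified via RT-PCR and capillary electrophoresis.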

[7] = target: Transcription factor Sp1 (Homo sapiens) (UniProt P08047); test: ATG_Sp1_CIS: Attagene CIS-FACTORIAL HepG2 Assay for human Specificity Protein 1 (Sp1) (AID 2282961); conditions: HepG2 Sp1 cis-reporter transcription, actives raise or lower the signal
Chain of Transcription factor Sp1 (Homo sapiens) (P08047 whole entry, looked up, the tested form may be a part): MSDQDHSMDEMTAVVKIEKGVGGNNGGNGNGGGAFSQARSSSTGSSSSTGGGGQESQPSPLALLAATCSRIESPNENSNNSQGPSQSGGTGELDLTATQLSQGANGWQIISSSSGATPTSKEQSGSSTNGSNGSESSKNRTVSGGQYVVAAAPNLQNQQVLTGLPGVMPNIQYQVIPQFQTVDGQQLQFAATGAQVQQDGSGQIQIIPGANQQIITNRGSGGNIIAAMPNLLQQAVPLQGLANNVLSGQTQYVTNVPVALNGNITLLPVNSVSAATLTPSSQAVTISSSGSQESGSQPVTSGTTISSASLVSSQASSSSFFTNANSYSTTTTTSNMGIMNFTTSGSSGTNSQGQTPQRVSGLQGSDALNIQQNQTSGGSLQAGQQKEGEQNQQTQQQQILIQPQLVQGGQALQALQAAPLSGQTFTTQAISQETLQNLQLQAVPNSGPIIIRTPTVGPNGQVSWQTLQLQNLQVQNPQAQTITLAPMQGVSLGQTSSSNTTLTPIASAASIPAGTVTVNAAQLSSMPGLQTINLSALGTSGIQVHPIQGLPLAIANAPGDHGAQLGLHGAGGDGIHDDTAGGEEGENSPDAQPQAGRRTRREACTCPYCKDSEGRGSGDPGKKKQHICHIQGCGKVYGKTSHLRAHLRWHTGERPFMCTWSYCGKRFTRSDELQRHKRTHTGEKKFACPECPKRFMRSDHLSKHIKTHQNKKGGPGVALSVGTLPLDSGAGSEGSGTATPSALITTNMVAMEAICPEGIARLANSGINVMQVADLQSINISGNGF
In short: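 Endpoint reflects endogenous Sp1 transcriptional activity, not an exogenous fusion protein: HepG2 cells with transfected cis-regulated reporters, 24 h dosing, RT-PCR/capillary electrophoresis mRNA read-out, DMSO-normalised bidirectional fit.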

[8] = ATG_SREBP_CIS: Attagene CIS-FACTORIAL HepG2 Assay for human Sterol Regulatory Element Binding (SREBP) (AID 2282962); conditions: HepG2 Attagene cis-factorial SREBP reporter, mRNA; actives raise or lower the signal
In short: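 In this cis-format assay, HepG2 liver cells express reporters controlled by promoter elements responsive to native transcription factors. Exposure lasts 24 h; reporter mRNA fluorescence from capillary electrophoresis gives the signal, fitted bidirectionally against DMSO.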

[9] = target: Signal transducer and activator of transcription 3 (Homo sapiens) (UniProt P40763); test: ATG_STAT3_CIS: Attagene CIS-FACTORIAL HepG2 Assay for human Signal Transducer and Activator of Transcription 3 (STAT3) (AID 2282963); conditions: HepG2, Attagene cis-factorial STAT3 reporter transcription; actives raise or lower the signal
Chain of Signal transducer and activator of transcription 3 (Homo sapiens) (P40763 whole entry, looked up, the tested form may be a part): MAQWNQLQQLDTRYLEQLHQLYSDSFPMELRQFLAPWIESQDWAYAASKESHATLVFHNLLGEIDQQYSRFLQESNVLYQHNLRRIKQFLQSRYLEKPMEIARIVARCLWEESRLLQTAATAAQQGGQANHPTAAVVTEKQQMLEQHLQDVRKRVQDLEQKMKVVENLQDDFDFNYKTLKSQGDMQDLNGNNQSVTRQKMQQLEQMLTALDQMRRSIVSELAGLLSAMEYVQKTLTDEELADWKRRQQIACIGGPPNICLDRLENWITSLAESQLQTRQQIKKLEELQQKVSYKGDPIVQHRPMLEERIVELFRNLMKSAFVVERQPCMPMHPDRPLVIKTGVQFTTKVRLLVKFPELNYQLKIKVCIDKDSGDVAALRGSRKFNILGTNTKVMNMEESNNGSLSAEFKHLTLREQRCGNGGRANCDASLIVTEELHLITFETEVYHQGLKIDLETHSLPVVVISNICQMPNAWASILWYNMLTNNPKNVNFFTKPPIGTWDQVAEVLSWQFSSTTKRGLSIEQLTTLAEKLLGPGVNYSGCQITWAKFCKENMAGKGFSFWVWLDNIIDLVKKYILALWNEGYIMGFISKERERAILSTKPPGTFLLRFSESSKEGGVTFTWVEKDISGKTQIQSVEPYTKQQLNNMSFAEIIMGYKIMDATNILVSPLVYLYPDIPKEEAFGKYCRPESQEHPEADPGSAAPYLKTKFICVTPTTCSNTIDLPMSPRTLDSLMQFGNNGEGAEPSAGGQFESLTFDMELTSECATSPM
In short: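 Fluorescence intensity of 6-FAM-labelled reporter fragments, separated by capillary electrophoresis after RT-PCR, gave the signal. Cells were HepG2 transfected with cis-element reporter units and treated 24 h; fitting was bidirectional relative to DMSO.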

[10] = ATG_TA_CIS: Attagene CIS-FACTORIAL HepG2 Assay for human TA Basal Promoter (AID 2282964); conditions: HepG2 Attagene CIS-factorial TA basal promoter reporter; actives raise or lower the signal
In short: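 Steps: transfect HepG2 with MRTUs; dose 24 h; isolate RNA, DNase-treat, reverse-transcribe; PCR and FAM-label reporter cDNA; digest with HpaI 2h at 37 C; run capillary electrophoresis. Activity fitted both directions against DMSO.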

[11] = ATG_TCF_b_cat_CIS: Attagene CIS-FACTORIAL HepG2 Assay for human T-Cell-Factor with beta-catenin (TCF/b-cat) (AID 2282965); conditions: HepG2 TCF/beta-catenin cis-reporter transcription, actives raise or lower the signal
In short: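 Cells of the HepG2 line carry transiently transfected reporter units whose promoters respond to endogenous factors. Twenty-four hours post-dosing, reporter mRNA induction is measured by fluorescent RT-PCR and capillary electrophoresis, with DMSO as baseline.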

[12] = ATG_TAL_CIS: Attagene CIS-FACTORIAL HepG2 Assay for human TAL Basal Promoter (AID 2282966); conditions: HepG2 Attagene cis-factorial TAL promoter reporter; actives raise or lower the signal;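 also: background control endpoint measuring basal TAL promoter reporter mRNA not a specific factor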
In short: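 Endogenous transcription-factor activity is sensed in HepG2 cells through transfected cis-promoter reporter constructs. After 24 h dosing, reporter transcripts are quantified by RT-PCR and capillary electrophoresis. Gain or loss of signal is fitted relative to DMSO.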

[13] = ATG_TGFb_CIS: Attagene CIS-FACTORIAL HepG2 Assay for human Transforming Growth Factor (TGF) (AID 2282967); conditions: HepG2 Attagene CIS TGFb reporter, mRNA transcription; actives raise or lower the signal
In short: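 Cells were dosed for 24 hours, after which total RNA was reverse-transcribed and reporter sequences amplified, labeled and sized by capillary electrophoresis. Activity was fitted in both directions against DMSO.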

[14] = ATG_VDRE_CIS: Attagene CIS-FACTORIAL HepG2 Assay for human Vitamin D Receptor Element (VDRE) (AID 2282968); conditions: HepG2 VDRE cis-reporter transcription, actives raise or lower the signal
In short: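 Compounds were applied for 24 h to HepG2 cells transfected with promoter-regulated reporter units. Total RNA was reverse-transcribed, and reporter amplicons were fluorescently labelled and sized by capillary electrophoresis.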

[15] = target: Nuclear receptor subfamily 1 group I member 3 (Homo sapiens) (UniProt Q14994); test: ATG_CAR_TRANS: Attagene TRANS-FACTORIAL HepG2 Assay for human Constitutive Androstane Receptor (CAR) (AID 2282969; active = hit-call score of the fitted dose curve at least 0.9, where 1 is the maximum;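 also: activators raise reporter mRNA above DMSO so AC50 marks induction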); conditions: HepG2 Attagene TRANS-FACTORIAL CAR reporter
Chain of Nuclear receptor subfamily 1 group I member 3 (Homo sapiens) (Q14994 whole entry, looked up, the tested form may be a part): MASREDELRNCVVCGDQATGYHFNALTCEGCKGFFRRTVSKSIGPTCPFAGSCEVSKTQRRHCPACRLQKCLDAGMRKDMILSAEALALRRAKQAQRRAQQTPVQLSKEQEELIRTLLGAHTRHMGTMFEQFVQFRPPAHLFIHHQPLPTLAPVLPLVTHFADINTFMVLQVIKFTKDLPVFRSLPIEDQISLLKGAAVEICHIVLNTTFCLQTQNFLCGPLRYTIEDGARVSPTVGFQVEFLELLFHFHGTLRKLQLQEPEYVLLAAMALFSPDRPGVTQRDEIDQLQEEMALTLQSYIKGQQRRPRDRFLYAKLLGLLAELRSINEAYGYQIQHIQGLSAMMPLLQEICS
In short: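 Transiently transfected HepG2, multiplex TRANS reporters (CAR-Gal4 chimera driving GAL4-UAS reporter). 24 h dosing. Readout: reporter transcript by RT-PCR + capillary electrophoresis, fluorescence intensity; positive direction vs DMSO.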

[16] = target: Estrogen receptor (Homo sapiens) (UniProt P03372); test: ATG_ERa_TRANS: Attagene TRANS-FACTORIAL HepG2 Assay for human Estrogen Receptor alpha (ERa) (AID 2282970; active = hit-call score of the fitted dose curve at least 0.9, where 1 is the maximum); conditions: HepG2 Attagene TRANS ERa GAL4 reporter, mRNA
Chain of Estrogen receptor (Homo sapiens) (P03372 whole entry, looked up, the tested form may be a part): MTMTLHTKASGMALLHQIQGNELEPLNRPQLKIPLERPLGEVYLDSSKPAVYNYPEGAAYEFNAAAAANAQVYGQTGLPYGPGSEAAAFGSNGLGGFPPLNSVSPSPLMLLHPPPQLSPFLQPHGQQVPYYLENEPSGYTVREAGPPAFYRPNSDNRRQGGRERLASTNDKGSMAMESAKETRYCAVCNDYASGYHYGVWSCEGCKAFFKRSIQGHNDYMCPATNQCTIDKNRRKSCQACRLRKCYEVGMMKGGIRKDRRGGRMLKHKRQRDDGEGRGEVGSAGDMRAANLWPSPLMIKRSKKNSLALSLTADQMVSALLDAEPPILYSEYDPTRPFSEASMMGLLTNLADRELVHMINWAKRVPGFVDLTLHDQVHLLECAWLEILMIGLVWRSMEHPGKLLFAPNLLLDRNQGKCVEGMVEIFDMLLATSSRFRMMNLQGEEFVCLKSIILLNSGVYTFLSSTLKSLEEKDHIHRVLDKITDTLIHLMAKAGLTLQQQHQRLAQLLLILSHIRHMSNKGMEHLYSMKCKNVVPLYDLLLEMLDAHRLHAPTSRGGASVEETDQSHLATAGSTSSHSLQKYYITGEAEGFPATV
In short: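 Transfected HepG2 cells carrying GAL4-UAS-driven reporter units were dosed for 24 hours. Total RNA was reverse-transcribed, reporter sequences PCR-amplified, FAM-labelled, HpaI-digested and resolved by capillary electrophoresis. Increases over DMSO control defined activity.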

[17] = target: X-box-binding protein 1 (Homo sapiens) (UniProt P17861); test: ATG_Xbp1_CIS: Attagene CIS-FACTORIAL HepG2 Assay for human X-box Binding Protein 1 (XBP1) (AID 2282972); conditions: HepG2 XBP1 cis-element reporter, Attagene multiplex; actives raise or lower the signal
Chain of X-box-binding protein 1 (Homo sapiens) (P17861 whole entry, looked up): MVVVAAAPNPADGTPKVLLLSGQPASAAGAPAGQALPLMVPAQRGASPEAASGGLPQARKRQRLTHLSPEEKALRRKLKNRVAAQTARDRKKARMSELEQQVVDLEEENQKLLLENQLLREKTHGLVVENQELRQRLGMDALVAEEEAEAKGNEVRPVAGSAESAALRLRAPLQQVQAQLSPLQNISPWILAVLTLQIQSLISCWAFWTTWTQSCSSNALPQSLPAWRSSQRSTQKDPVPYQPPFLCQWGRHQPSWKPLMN
In short: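 Changes in reporter transcript abundance, read by RT-PCR and capillary electrophoresis, reflect endogenous transcription factor activity. Transfected HepG2 cells received compound for 24 hours; DMSO defined baseline for bidirectional analysis.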

[18] = ATG_M_19_TRANS: Attagene TRANS-FACTORIAL HepG2 Assay for M19 Transcription Factor (Internal Marker) (AID 2282974; active = hit-call score of the fitted dose curve at least 0.9, where 1 is the maximum); conditions: HepG2 Attagene TRANS-FACTORIAL M19 internal marker reporter
In short: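 Using RT-PCR and capillary electrophoresis, reporter mRNA from transiently transfected human HepG2 cells was quantified following 24 h exposure; activity was fitted in the positive direction against DMSO.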

[19] = ATG_Hpa5_TRANS: Attagene TRANS-FACTORIAL HepG2 Assay for human GAL4-Hpa5 Hepatocyte Transcription Factor Basal Promoter (AID 2282975; active = hit-call score of the fitted dose curve at least 0.9, where 1 is the maximum;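 also: hits are increases in reporter mRNA over DMSO baseline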); conditions: HepG2 Attagene GAL4-Hpa5 transcription reporter
In short: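 Gain-of-signal versus DMSO is fitted for reporter mRNA quantified by RT-PCR and capillary electrophoresis after 24 h exposure. This endpoint is an internal background marker in transiently transfected HepG2 cells carrying GAL4-UAS reporter units.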

[20] = target: Steroid hormone receptor ERR1 (Homo sapiens) (UniProt P11474); test: ATG_ERRa_TRANS: Attagene TRANS-FACTORIAL HepG2 Assay for human Estrogen-Related Receptor alpha (ERRa) (AID 2282971; active = hit-call score of the fitted dose curve at least 0.9, where 1 is the maximum); conditions: HepG2 Attagene TRANS reporter, ERRa transactivation
Chain of Steroid hormone receptor ERR1 (Homo sapiens) (P11474 whole entry, looked up, the tested form may be a part): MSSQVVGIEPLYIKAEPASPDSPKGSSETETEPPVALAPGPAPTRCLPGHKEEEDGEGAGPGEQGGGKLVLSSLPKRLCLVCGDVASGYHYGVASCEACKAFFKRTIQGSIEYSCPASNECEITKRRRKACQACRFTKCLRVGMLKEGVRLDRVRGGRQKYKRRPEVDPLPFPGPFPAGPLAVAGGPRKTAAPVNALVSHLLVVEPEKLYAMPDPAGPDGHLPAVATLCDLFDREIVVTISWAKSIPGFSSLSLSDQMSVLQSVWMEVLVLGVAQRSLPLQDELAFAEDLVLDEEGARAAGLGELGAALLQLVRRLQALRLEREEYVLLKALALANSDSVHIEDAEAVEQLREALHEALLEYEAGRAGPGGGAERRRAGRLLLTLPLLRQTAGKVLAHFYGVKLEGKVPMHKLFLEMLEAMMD
In short: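 HepG2 cells were transiently transfected with multiple GAL4-UAS reporter units, then dosed with compound for 24 h. Total RNA was reverse-transcribed, reporter cDNA PCR-amplified and fluorescently labelled, and fragments resolved by capillary electrophoresis; induction was compared with DMSO.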

Measured: AC50

COc1c(Cl)ccc(Cl)c1C(=O)O
not listed: [19] | [20]
inactive: all other assays above

CCOC(=O)COc1cc(-n2ncc(C(F)(F)F)c(C)c2=O)c(F)cc1Cl
active: [3] 28.5 µM
not listed: [15] | [20]
inactive: all other assays above

Cc1nn(C)c(Oc2ccccc2)c1C=NOCc1ccc(C(=O)OC(C)(C)C)cc1
active: [2] 1.88 µM | [3] 1.15 µM | [4] 0.0423 µM | [7] 0.0212 µM | [13] 3.15 µM | [14] 0.698 µM | [17] 0.0386 µM
not listed: [1] | [15] | [19]
inactive: all other assays above

COC(=O)c1ccccc1C(=O)O
not listed: [15] | [16] | [19] | [20]
inactive: all other assays above

CCCCOCCOCCOCc1cc2c(cc1CCC)OCO2
active: [1] 8.08 µM | [3] 2.21 µM
not listed: [14] | [16] | [18] | [20]
inactive: all other assays above

O=C(O)c1ccccc1
not listed: [4] | [19] | [20]
inactive: all other assays above

COC(=O)CSc1cc(N=c2sc(=O)n3n2CCCC3)c(F)cc1Cl
active: [3] 9.92 µM | [4] 10.4 µM
not listed: [15] | [16] | [18] | [20]
inactive: all other assays above
